Among the data in PubChem BioAssay are growth inhibition, inhibition and outcome values, retold here.

Unmarked numbers belong to inactive results. For some of these results: Results with a measured potency or affinity are listed apart. Active and inactive are the calls of the source. Unless noted, how the calls were made is not given here.

Assay [1] is described as follows: antimalarial activity against Dd2 strain (AID 2302;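 active means growth inhibition above 50% at the single 2 µM test dose, taken to imply half-maximal potency below 2 µM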;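 further: 0% = DMSO untreated growth and 100% = chloroquine plus artemisinin killed control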). The settings on record: P. falciparum Dd2 in RBCs, LDH growth readout, 72 h; at 2 µM; active compounds read high.
A short description of assay [2]: HepG2 cytotoxicity, primary screen, cytotoxicity control for P. falciparum antimalarial project, cell-based, ATP luminescence (AID 2303;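 active means inhibition above 50%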;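 further: 0% = DMSO wells and 100% = digitonin-killed cells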). The settings on record: HepG2 viability, 24-48 h, at 10 µM, active compounds read high.
Assay [3] addresses L-lactate dehydrogenase (Plasmodium falciparum (isolate CDC / Honduras)) (UniProt Q27743). Kind of assay: PfLDH activity inhibition – cell lysate, 3D7 strain, counter-screen for P. falciparum growth inhibition project (AID 2304).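 Further: 0% = vehicle and 100% = reference inhibitor.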 The conditions noted are these: P. falciparum 3D7 crude extract, LDH APAD/NBT absorbance; at 2 µM; active compounds read high. On the technique in general: Counterscreens check selectivity or assay interference.

The nature of assay [4]: inhibition of 3D7 malaria parasite growth – strain 3D7 (AID 2306).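 Further: 0% = DMSO wells and 100% = chloroquine plus artemisinin control wells.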 The conditions noted are these: P. falciparum 3D7 erythrocytic growth, LDH absorbance, 72 h; at 2 µM; active compounds read high.
Assay [5] has as its target Calcium-dependent protein kinase 1 (Plasmodium falciparum (isolate 3D7)) (UniProt P62344). Kind of assay: PfCDPK1 kinase inhibitors, biochemical, TCAMS library (AID 1159585; cut-off not given, nearly all actives have IC50 up to about 0.98 µM;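 further: inhibitors leave more ATP so luminescence rises with inhibition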). The settings on record: recombinant PfCDPK1, Kinase-Glo ATP depletion luminescence. Background: In Kinase-Glo more light means more ATP remaining.
Assay [6] has as its target Plasmodium falciparum protein kinase 6 (PK6, PF3D7_1337100) (UniProt Q8IDW1). Kind of assay: PfPK6 kinase inhibitors, biochemical, TCAMS library (AID 1159586). The conditions noted are these: recombinant PfPK6, Kinase-Glo ATP depletion luminescence.
Assay [7] addresses Protein kinase 7 (PK7), Plasmodium falciparum 3D7 (PF3D7_0213400) (UniProt Q7YTF7). Kind of assay: inhibition of Plasmodium PK7 catalytic activity – biochemical, TCAMS antimalarial set, Kinase-Glo luminescence (AID 1159587). The settings on record: recombinant PfPK7, Kinase-Glo ATP depletion luminescence.
Assay [8] has as its target Calcium-dependent protein kinase 4 (Plasmodium falciparum (isolate 3D7)) (UniProt Q8IBS5). Put plainly: PfCDPK4 kinase inhibitors, biochemical, TCAMS library (AID 1159588; cut-off not given, nearly all actives have IC50 up to about 0.91 µM). The conditions noted are these: recombinant PfCDPK4, Kinase-Glo ATP depletion luminescence.

Chain of Plasmodium falciparum protein kinase 6 (PK6, PF3D7_1337100) (Q8IDW1 1-305): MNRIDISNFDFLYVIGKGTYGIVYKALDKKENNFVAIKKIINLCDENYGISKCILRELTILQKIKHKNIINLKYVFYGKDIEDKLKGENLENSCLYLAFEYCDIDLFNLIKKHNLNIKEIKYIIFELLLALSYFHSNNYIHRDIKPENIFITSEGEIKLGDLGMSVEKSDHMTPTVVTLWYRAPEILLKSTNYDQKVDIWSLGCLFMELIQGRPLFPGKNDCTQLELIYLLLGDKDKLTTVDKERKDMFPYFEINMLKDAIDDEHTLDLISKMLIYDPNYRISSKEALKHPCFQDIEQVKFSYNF
Chain of L-lactate dehydrogenase (Plasmodium falciparum (isolate CDC / Honduras)) (Q27743 whole entry, looked up): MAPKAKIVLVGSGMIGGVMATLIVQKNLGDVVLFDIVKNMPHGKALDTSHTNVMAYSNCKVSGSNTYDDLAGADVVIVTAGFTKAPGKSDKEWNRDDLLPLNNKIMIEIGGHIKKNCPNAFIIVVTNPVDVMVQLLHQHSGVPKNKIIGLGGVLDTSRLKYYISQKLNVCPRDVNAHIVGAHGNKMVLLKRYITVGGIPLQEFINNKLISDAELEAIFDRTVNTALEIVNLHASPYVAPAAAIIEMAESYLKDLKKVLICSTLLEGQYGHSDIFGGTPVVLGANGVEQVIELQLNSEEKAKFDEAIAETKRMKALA
Chain of Calcium-dependent protein kinase 4 (Plasmodium falciparum (isolate 3D7)) (Q8IBS5 whole entry, looked up): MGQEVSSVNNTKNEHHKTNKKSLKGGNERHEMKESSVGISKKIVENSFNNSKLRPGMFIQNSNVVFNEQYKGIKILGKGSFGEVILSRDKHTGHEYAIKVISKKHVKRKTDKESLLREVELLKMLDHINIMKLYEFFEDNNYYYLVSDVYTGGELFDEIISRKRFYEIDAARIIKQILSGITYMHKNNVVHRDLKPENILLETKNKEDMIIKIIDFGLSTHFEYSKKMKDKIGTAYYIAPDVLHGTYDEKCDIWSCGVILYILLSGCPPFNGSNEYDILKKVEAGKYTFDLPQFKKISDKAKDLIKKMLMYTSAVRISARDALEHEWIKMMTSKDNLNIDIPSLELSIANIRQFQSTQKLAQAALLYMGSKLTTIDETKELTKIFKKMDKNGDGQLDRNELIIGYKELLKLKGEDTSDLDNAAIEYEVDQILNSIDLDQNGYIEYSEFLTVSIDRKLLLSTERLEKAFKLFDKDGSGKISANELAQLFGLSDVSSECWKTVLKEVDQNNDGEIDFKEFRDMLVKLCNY
Chain of Protein kinase 7 (PK7), Plasmodium falciparum 3D7 (PF3D7_0213400) (Q7YTF7 1-343): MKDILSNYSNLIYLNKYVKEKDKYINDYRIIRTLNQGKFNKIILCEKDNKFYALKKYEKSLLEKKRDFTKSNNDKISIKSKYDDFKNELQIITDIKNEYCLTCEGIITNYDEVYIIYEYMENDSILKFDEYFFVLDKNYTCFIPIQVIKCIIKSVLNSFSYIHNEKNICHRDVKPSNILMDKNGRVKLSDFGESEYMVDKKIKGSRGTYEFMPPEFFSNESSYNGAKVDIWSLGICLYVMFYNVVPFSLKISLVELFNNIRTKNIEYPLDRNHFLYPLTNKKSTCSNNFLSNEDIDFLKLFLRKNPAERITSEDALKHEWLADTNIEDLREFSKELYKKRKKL
Chain of Calcium-dependent protein kinase 1 (Plasmodium falciparum (isolate 3D7)) (P62344 whole entry, looked up): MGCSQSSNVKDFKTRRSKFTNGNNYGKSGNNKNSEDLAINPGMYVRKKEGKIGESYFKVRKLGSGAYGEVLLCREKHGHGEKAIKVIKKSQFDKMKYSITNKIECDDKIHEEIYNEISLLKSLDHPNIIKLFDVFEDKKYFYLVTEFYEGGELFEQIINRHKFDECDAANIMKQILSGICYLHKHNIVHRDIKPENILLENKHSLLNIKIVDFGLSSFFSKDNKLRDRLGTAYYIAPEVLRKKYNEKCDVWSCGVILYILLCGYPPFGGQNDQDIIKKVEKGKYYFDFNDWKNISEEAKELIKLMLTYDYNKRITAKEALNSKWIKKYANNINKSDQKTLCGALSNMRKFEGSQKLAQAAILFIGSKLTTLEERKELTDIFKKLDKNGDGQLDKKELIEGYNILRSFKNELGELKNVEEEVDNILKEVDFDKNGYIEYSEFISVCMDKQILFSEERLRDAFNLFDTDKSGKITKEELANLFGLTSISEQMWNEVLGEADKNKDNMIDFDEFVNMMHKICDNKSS

As usually defined, the inhibition is the relative decrease from the control value, in per cent. In the case of `N=c1n(CCN2CCCC2)c2ccccc2n1CC(O)c1ccc(Cl)c(Cl)c1` (stereo not given), the figures for the growth inhibition in assay [1] and in assay [4] were 6% and 100% (active), respectively. Moreover, the inhibition in assay [2] is 36%; in assay [3], 5%. Besides, the result in assay [5], in assay [6], in assay [7] and in assay [8] was inactive.

Take `CCNc1cc(C(=O)N[C@@H](Cc2ccccc2)[C@H](O)CN[C@@H](C)c2ccccc2)cc(N2CCCC2=O)c1`: the growth inhibition in assay [1] was 96% (active); in assay [4], 98% (active). Besides, the values for the inhibition in assay [2] and in assay [3] were 7% and 8%, respectively. Further, the outcome in assay [5], in assay [6], in assay [7] and in assay [8] was inactive.

For `CCc1ccc(NC(=O)c2cccc(CN3CCCN(Cc4cccc(O)c4)CC3)c2)cc1`, the growth inhibition in assay [1] was 50% (active); in assay [4], 99% (active). In addition, the inhibition in assay [2] is 53% (active); in assay [3], 3%. Also, the result in assay [5], in assay [6], in assay [7] and in assay [8] was inactive.

In the case of `Cc1cccc2[nH]c(-c3cccc(-c4cccc(NC(=O)NCc5ccccc5)c4)c3)nc12`, the growth inhibition in assay [1] was 27%; in assay [4], 94% (active). Also, the results for the inhibition in assay [2] and in assay [3] were 12% and 5%, respectively. Moreover, the outcome in assay [5], in assay [6], in assay [7] and in assay [8] was inactive.

On to `Cc1[nH]c(C)c(-c2ccc(-c3ccccc3Cl)nc2)c(=O)c1Br`, for which the growth inhibition in assay [1] is 96% (active); in assay [4], 97% (active). Further, the figures for the inhibition in assay [2] and in assay [3] were -2% and -5%, respectively. Further, the result in assay [5], in assay [6], in assay [7] and in assay [8] was inactive.

As to `O=c1cc(NCCCNCc2ccc3c(c2)OC(F)(F)O3)[nH]c2ccccc12`, the growth inhibition is 94% (active) in assay [1] and 100% (active) in assay [4]. In addition, the results for the inhibition in assay [2] and in assay [3] were -9% and -6%, respectively. In addition, the result in assay [5], in assay [6], in assay [7] and in assay [8] was inactive.

Turning to `CN(C)c1ccc(-c2nnc(Sc3ccc(C#N)c([N+](=O)[O-])c3)n2Cc2ccco2)cc1`, the growth inhibition was 79% (active) in assay [1] and 95% (active) in assay [4]. Moreover, the inhibition in assay [2] and in assay [3] was 3% throughout. The outcome in assay [5], in assay [6], in assay [7] and in assay [8] was inactive.

As to `COc1cccc(OC)c1CN1CCC(N(C)CCCCCCCCN2CCC(OC(=O)Nc3ccccc3-c3ccccc3)CC2)CC1`, the growth inhibition in assay [1] was 100% (active); in assay [4], 99% (active). For the same compound, the inhibition in assay [2] was 100% (active); in assay [3] it was 1%. For the same compound, the result in assay [5], in assay [6], in assay [7] and in assay [8] was inactive.

With `COc1ccc(N2CCN(CCCCNC(=O)c3ccc(/C=C/c4ccc(Cl)c(Cl)c4)cc3)CC2)c(OC)c1`, the growth inhibition was 51% (active) in assay [1] and 101% (active) in assay [4]. In addition, the inhibition in assay [2] is 51% (active); in assay [3], -8%. In addition, the outcome in assay [5], in assay [6], in assay [7] and in assay [8] was inactive.

As for `Cc1noc(C)c1S(=O)(=O)N(C)Cc1ccc(-c2ccc(Cl)cc2)o1`, the growth inhibition in assay [1] and in assay [4] was 100% (active) each time. In addition, the inhibition in assay [2] was 10%; in assay [3], -3%. Besides, the outcome in assay [5], in assay [6], in assay [7] and in assay [8] was inactive.

Take `COc1ccccc1CCN1CCC(CN(C)Cc2ccc(O)c(Cl)c2)CC1`: the growth inhibition in assay [1] is 52% (active); in assay [4] it was 101% (active). The inhibition in assay [2] is 19%; in assay [3] it was -3%. Further, the outcome in assay [5], in assay [6], in assay [7] and in assay [8] was inactive.

With `Cc1cccc2[nH]c(-c3ccc(-c4ccc(CN5CCCCC5)cc4)cc3)nc12`, the growth inhibition is 99% (active) in assay [1] and 100% (active) in assay [4]. Also, the figures for the inhibition in assay [2] and in assay [3] were 27% and -2%, respectively. Besides, the outcome in assay [5], in assay [6], in assay [7] and in assay [8] was inactive.

On to `CCOc1ccc2nc(-c3ccccc3)cc(NN=Cc3ccncc3)c2c1`, for which the growth inhibition in assay [1] is 101% (active); in assay [4], 102% (active). The results for the inhibition in assay [2] and in assay [3] were 19% and 0%, respectively. Besides, the outcome in assay [5], in assay [6], in assay [7] and in assay [8] was inactive.

For the compound `COc1ccccc1-c1cccc(Nc2c(Nc3ccc(Cl)cc3)c(=O)c2=O)c1`, the growth inhibition in assay [1] is 47%; in assay [4], 81% (active). Also, the inhibition in assay [2] is 20%; in assay [3] it was 0%. In addition, the outcome in assay [5], in assay [6], in assay [7] and in assay [8] was inactive.

On to `O=C(Nc1cccc(-c2ccc(-c3nc4ccc(F)cc4[nH]3)s2)c1)c1ccncc1`, for which the growth inhibition in assay [1] was 29%; in assay [4], 96% (active). Also, the inhibition in assay [2] was 74% (active); in assay [3], -8%. Moreover, the outcome in assay [5], in assay [6], in assay [7] and in assay [8] was inactive.

Regarding `CCOCn1c(-c2ccccc2)cc2c3c(N)nc(N)nc3ccc21`, the growth inhibition is 66% (active) in assay [1] and 91% (active) in assay [4]. The inhibition is 62% (active) in assay [2] and -4% in assay [3]. The result in assay [5], in assay [6], in assay [7] and in assay [8] was inactive.

With `O=C(/C=C/c1ccc(Cl)cc1)NCCCCCN1CCCN(C(=O)Nc2ccc(F)c(Cl)c2)CC1`, the growth inhibition in assay [1] was 6%; in assay [4], 94% (active). The inhibition was 29% in assay [2] and 1% in assay [3]. Moreover, the outcome in assay [5], in assay [6], in assay [7] and in assay [8] was inactive.

Regarding `O=C(NCCc1ccccc1)N(Cc1ccccc1-c1ccc(CNCCc2ccccc2)cc1)C1CCN(Cc2ccccc2)CC1`, the growth inhibition in assay [1] is 91% (active); in assay [4], 97% (active). Besides, the inhibition was 99% (active) in assay [2] and 5% in assay [3]. The result in assay [5], in assay [6], in assay [7] and in assay [8] was inactive.

For the compound `Oc1ccc(CN2Cc3ccccc3OC3(CCN(Cc4c[nH]c5cnccc45)CC3)C2)cc1`, the growth inhibition in assay [1] was 3%; in assay [4], 101% (active). The inhibition in assay [2] was 17%; in assay [3], -6%. The result in assay [5], in assay [6], in assay [7] and in assay [8] was inactive.

Turning to `COc1cccc(Nc2nc(C)cc(NC3CCCC3)n2)c1`, the figures for the growth inhibition in assay [1] and in assay [4] were 79% (active) and 101% (active), respectively. The figures for the inhibition in assay [2] and in assay [3] were 41% and 1%, respectively. Also, the result in assay [5], in assay [6], in assay [7] and in assay [8] was inactive.
